Hits are enriched below; roughly 4.5% of the tested compounds scored in any of these assays.
GAA850 FXN act – activators of GAA850 frataxin (FXN) promoter. activation, % at 6 µM. 0.56% of 360,000 active. HEK293 lucGAA850 FXN promoter luciferase reporter, 24 h; percent of 10 µM SAHA response;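 active means activation above the average of all compounds screened plus 3 SD, cutoff fixed separately per campaign, cut at about 7.5% in these data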
DAX1 inh-1 – NR0B1 (DAX1) inhibition; HEK293 Gal4-DAX1 luciferase reporter, luminescence; AID 504766; inhibition, % at 6.75 µM; 0.99% of 340,000 active; P51843;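 active means inhibition above the mean over all tested compounds plus 3 SD, cut at about 4.2% in these data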;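 further: inhibition shows as a rise in luminescence from relieved DAX1 repression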
Target sequence (P51843 207-470 limits assumed): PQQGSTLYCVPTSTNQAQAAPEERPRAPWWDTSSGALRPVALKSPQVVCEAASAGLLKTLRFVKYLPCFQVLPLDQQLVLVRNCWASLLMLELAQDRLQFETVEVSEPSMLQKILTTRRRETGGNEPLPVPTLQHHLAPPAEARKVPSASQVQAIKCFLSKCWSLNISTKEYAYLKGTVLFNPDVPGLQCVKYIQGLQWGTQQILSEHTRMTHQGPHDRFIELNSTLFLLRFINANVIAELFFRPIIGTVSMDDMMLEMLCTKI
hgDAF12 agonist – agonists of H. glycines DAF-12 nuclear receptor; HEK293 GAL4-hgDAF12 UAS-luciferase reporter, agonist luminescence; normalized to butyrate control; activation, % at 6.8 µM; 1.8% of 370,000 active;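 active means activation above a cutoff set at the mean of all screened compounds plus 3 SD, cut at about 10% in these data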
ssDAF-12 act – S. stercoralis DAF-12 activation, primary screen | AID 652126 | 1% of 370,000 active | HEK293 ssDAF-12/GRIP1 lit1-tk-luc reporter, luminescence; % of 3 µM dafachronic acid response | activation, % at 6.8 µM;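 active means activation above the mean over all tested compounds plus 3 SD, cut at about 0.9% in these data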
hcDAF-12 act – activators of H. contortus DAF-12 nuclear receptor; HEK293 hcDAF-12 lit1-tk-luc reporter, luminescence; 0% DMSO, 100% Δ7-dafachronic acid; activation, % at 6.8 µM; 1.4% of 370,000 active; AID 652067;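 active means activation above the mean of all tested compounds plus 3 SD, cut at about 5.5% in these data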
DAX1 inh-2 – inhibitors of DAX1 repression of SF-1 activated StAR promoter; HEK293T StAR-luciferase reporter, SF-1/DAX-1 repression relief; inhibition, % at 6.8 µM; 1.1% of 370,000 active; AID 652010;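 active means inhibition above the mean over all tested compounds plus 3 SD, cut at about 3.6% in these data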;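 further: higher inhibition means more luminescence from relief of DAX-1 repression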
DAX1 conf – confirmation of human DAX1 (NR0B1) inhibitors; AID 652134; shares compounds with DAX1 inh-2; 87% of 2,400 active; HEK293T StAR-promoter luciferase reporter, SF-1/DAX-1 repression; inhibition, % at 6.8 µM;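 active means inhibition above the average of every tested compound plus 3 SD, cut at about 3.8% in these data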;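 further: active compounds raise luminescence by relieving repression of the StAR reporter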
SF1 mutant ctr – nonselective inhibitor or artifact in SF-1 mutant DAX1 counter-screen; shares compounds with DAX1 inh-2; HEK293 StAR-luciferase, SF-1 AF2 mutant, luminescence; inhibition, % at 6.8 µM; 78% of 2,400 active;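 active means inhibition above the mean of all tested compounds plus 3 SD, cut at about 3% in these data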
Numbers stand for hits; – = inactive; · = no result shown.

SMILES	GAA850 FXN act	DAX1 inh-1	hgDAF12 agonist	ssDAF-12 act	hcDAF-12 act	DAX1 inh-2	DAX1 conf	SF1 mutant ctr
COc1ccc2nc(N=Nc3ccc(N(C)C)cc3)sc2c1	–	–	–	–	–	–	·	·
COc1ccccc1CN1CCC(CNS(=O)(=O)c2cc(-c3onc(C)c3C)ccc2OC)CC1	–	–	–	–	–	4.6	–	3.1
COc1cc(C)ccc1OCC(=O)Nc1ccc2c(c1)OCO2	–	–	–	–	–	6.2	7.7	6.3
CCn1c(=O)n(CC(=O)N2CCCC2)c(=O)c2ccccc21	·	·	–	–	–	–	·	·
CC(=O)N/N=C(\C)CCc1ccccc1	–	–	–	–	–	–	·	·
O=C(COC(=O)c1ccc(O)cc1O)c1ccc(Cl)cc1	–	–	–	–	–	5.8	5.4	–
C[C@H]1[C@@H](Cc2cc(Cl)cc(Cl)c2)N(c2ccccc2)c2ccccc2CN1Cc1ccccc1	·	·	–	–	–	5.0	–	–
CC(=O)Nc1cccc(C(=O)OCC(=O)c2ccccc2Cl)c1	–	–	–	–	–	5.1	7.3	5.6
c1ccc(CSc2nc3ncccn3n2)cc1	–	–	–	–	–	6.8	8.4	4.8
CCCCCCCCN1CN2Cc3ccccc3C2CS1(=O)=O (stereo unspecified)	·	·	–	–	–	–	·	·
CN(C)CCCNC(=O)c1c(N)[nH]c(C(=O)c2ccc(Br)cc2)c1-c1ccc(Br)cc1	·	·	–	–	–	–	·	·
N#CN1CCC(NS(=O)(=O)c2cccc(C(F)(F)F)c2)CC1	·	·	–	–	–	·	·	·
COc1ccccc1OCC(=O)Nc1ccc2c(c1)OCO2	–	–	–	–	–	–	·	·
Cc1cccc2c1ncc1c(=O)n(-c3ccccc3)[nH]c12	–	–	–	–	–	–	·	·
Cc1nc(NC2CCCC2)c2nnn(Cc3ccccc3)c2n1	·	·	–	–	–	–	·	·
O=C(CSc1nc2ccccc2[nH]1)NN=Cc1ccccc1C(=O)O	·	·	–	–	5.9	5.5	12.0	7.8
Nn1c(SCC(=O)Nc2cccc3ccccc23)nnc1-c1cc(-c2ccccc2)n[nH]1	·	·	–	–	–	–	·	·
NS(=O)(=O)c1ccc(CCNc2ccc(C(F)(F)F)cn2)cc1	–	–	–	–	–	–	·	·
O=C(Nc1nnc(-c2ccco2)s1)c1ccccc1	–	–	10.6	–	6.5	6.6	15.6	6.2
COc1ccc(Cc2c(-c3cccc(Br)c3)nc3ccc(Br)cn23)c(C)c1	·	·	–	–	–	5.1	–	3.5
O=C(NCCc1ccccn1)c1ccc(OC2CCN(CCc3ccccc3)CC2)cc1	–	–	12.4	–	–	5.8	9.1	4.1
COc1cccc(NC(=O)NC2CCCCN(Cc3ccccc3C)C2=O)c1 (stereo unspecified)	·	·	–	–	–	–	·	·
COc1ccccc1C(=O)NCCC(=O)NC1CCC(C)CC1 (stereo unspecified)	–	–	–	–	–	8.7	10.3	4.6
Cc1ccc(C(=O)OCc2cc(=O)n3c(C)csc3n2)s1	–	–	–	–	–	4.8	–	–
COc1cccc(/C=C/C(=O)NNC(=O)c2ccccc2)c1OC	–	–	–	–	–	5.2	5.1	–
CC(C)(C)c1nnc(NC(=O)COc2ccc3c(c2)OCO3)s1	–	–	–	–	–	7.9	9.1	7.2
Cc1nnc(NC(=O)c2ccc3ccccc3c2)s1	–	–	–	–	–	5.4	10	5.4
COc1cccc(Nc2ncnc3nc[nH]c23)c1	–	–	–	–	–	–	·	·
O=C(O)CN1C(=O)SC(Nc2ccc(C(=O)O)cc2)C1=O (stereo unspecified)	–	–	–	–	–	–	·	·
Cc1ccc(C)c(OCc2cc(C(=O)N3CCN(C(=O)c4ccco4)CC3)no2)c1	–	–	–	–	–	6.4	6.2	4.1

Bioassay records from PubChem.
